Experimental data from PubChem BioAssay AID1159580 (chemical genetic matrix, 2015).
The whole screen tested about 5,500 compounds, of which about 2,000 (36%) were called active. Roughly 18% stayed inconclusive and do not appear here. No stated cut-off is given here; in the data, active means normalized growth mostly below about 0.91 (no sharp cut-off); inconclusive means no clear call, values can overlap the other calls; inactive means mostly above about 0.92. The list shows a part of the results.

Experiment: chemical genetic growth profiling, strain panel (AID 1159580);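 further: tested at 20 µM; growth read once vehicle control cultures reached saturation at 30 °C; 1 = growth at the plate median or of vehicle wells; lower values mean less growth of the strain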
Conditions: S. cerevisiae deletion strains, growth OD

Measured: normalized growth

C=C1CC2C3C=C(C)C4=CC(=O)CC[C@]4(C)C3CC[C@]2(C)[C@@]1(OC(C)=O)C(C)=O (stereo partly drawn)
inactive: locus YHR030C, strain SLT2, active compounds read low 0.955 | locus YHR079C, strain IRE1, active compounds read low 0.933 | locus YJL095W, strain BCK1, active compounds read low 0.955 | locus YJR066W, strain TOR1, active compounds read low 0.922 | locus YLR113W, strain HOG1, active compounds read low 0.92 | locus YNL183C, strain NPR1, active compounds read low 0.876 | locus YOR231W, strain MKK1, active compounds read low 0.955 | locus YPL256C, strain CLN2, active compounds read low 0.916
